Results taken from PubChem BioAssay.
Results filed as inconclusive are left out. Calls of active or inactive are those of the source.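 The calls were made as follows, unless noted: active = normalized viability below 100% at a tested concentration; inactive = the rest.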

Legend:
[1] = viability loss in pontine glioma line – cell-based, SU-DIPG-XVII, MIPE5.0, CellTiter-Glo, qHTS, dose response (AID 1347060; cut-off not given, nearly all actives have AC50 up to about 26 µM;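 as to AC50: cells exposed to compound for 48 hours before viability readout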); settings: CellTiter-Glo ATP luminescence
[2] = viability loss in pontine glioma line – cell-based, JHH-DIPG-1, MIPE4.0, CellTiter-Glo, qHTS, dose response (AID 1347062; cut-off not given, nearly all actives have AC50 up to about 27 µM;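 as to AC50: cells exposed to compound for two days before readout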); settings: JHH-DIPG-1 viability, CellTiter-Glo ATP luminescence
[3] = viability loss in pontine glioma line – cell-based, SU-DIPG-IV, MIPE4.0, CellTiter-Glo, qHTS, dose response (AID 1347063; cut-off not given, nearly all actives have AC50 up to about 30 µM;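 also: compound exposure lasted 48 hours before the viability readout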); settings: CellTiter-Glo ATP luminescence
[4] = viability loss in pontine glioma line – cell-based, SU-DIPG-XXV, MIPE5.0, CellTiter-Glo, qHTS, dose response (AID 1347065; cut-off not given, nearly all actives have AC50 up to about 26 µM;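 also: cells exposed to compound for 48 hours before ATP readout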); settings: CellTiter-Glo ATP luminescence
[5] = growth inhibition of DIPG cells – cell-based, MIPE4.0 library, CellTiter-Glo luminescence, qHTS (AID 1347066; cut-off not given, nearly all actives have AC50 up to about 30 µM;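 also: cells exposed to compound for 48 hours before readout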); settings: SU-DIPG-VI viability, CellTiter-Glo ATP luminescence
[6] = JHH-DIPG-1 glioma cell viability, MIPE5.0 library, CellTiter-Glo luminescence, qHTS (AID 1347067; cut-off not given, nearly all actives have AC50 up to about 26 µM;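 also: cells exposed to compound for 48 hours before readout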); settings: JHH-DIPG-1 glioma viability, CellTiter-Glo ATP luminescence
[7] = growth inhibition of DIPG cells – cell-based, MIPE5.0 library, qHTS (AID 1347068; cut-off not given, nearly all actives have IC50 up to about 30 µM;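 as to IC50: cells exposed to compound for 48 hours before viability readout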); settings: SU-DIPG-XXV viability
[8] = viability loss with induced miR-34 in A549 – imaging, A549 dox-inducible miR-34, nuclei and caspase counts, primary screen (AID 1347080;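 active = compounds whose cell count with miR-34 switched on is under 0.7 times the count with it off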); settings: A549 miR-34 inducible, Hoechst nuclei count, 48 h
[9] = MELAS cybrid and Rieske KO viability enhancers – cell-based, MELAS cybrids, Rieske KO mouse fibroblasts, CellTiter-Glo, primary screen (AID 1508586;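 active = mean z-score across replicates of 1.96 or higher in either the MELAS or the Rieske mutant cell line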;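 also: z relative to plate mean and SD of compound and empty wells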); settings: low glucose
[10] = compounds altering HSF1 focus formation in cells – imaging, Selleck Cancer Library (AID 1347162; in the data active = plate-normalised HSF1 focus index below about 0.46); settings: human cells, HSF1 nuclear foci imaging, at 10 µM; SSMD: measured here: HSF1 foci SSMD mean; cell count: measured here: cell number; plate-normalised HSF1 focus index: stronger effect = lower value
[11] = drug combination growth inhibition, ovarian cancer – cell-based, oncology-focused library, rucaparib conditional, profiling panel (AID 1508598); settings: patient-derived ovarian cancer cells, CellTiter-Glo viability, 144 h, stronger effect = lower value
[12] = stronger effect = lower value, cell number ratio, induced over uninduced
[13] = measured here: relative caspase fold change +Dox/-Dox
[14] = measured here: total cells with miR-34 induction, stronger effect = lower value
[15] = measured here: total cells without miR-34 induction
[16] = MELAS cybrid survival, CellTiter-Glo 48 h, stronger effect = higher value
[17] = Rieske KO mouse fibroblast survival, CellTiter-Glo 72 h
[18] = at 0.000305 µM, OCI-C5x cells, with rucaparib 10 µM, 100% = cells with rucaparib alone
[19] = at 0.000305 µM, OCI-C5x cells, without rucaparib
[20] = at 0.000305 µM, OCI-P5x cells, with rucaparib 20 µM, 100% = cells with rucaparib alone
[21] = at 0.000305 µM, OCI-P5x cells, without rucaparib
[22] = at 0.00122 µM, OCI-C5x cells, with rucaparib 10 µM, 100% = cells with rucaparib alone
[23] = at 0.00122 µM, OCI-C5x cells, without rucaparib
[24] = at 0.00122 µM, OCI-P5x cells, with rucaparib 20 µM, 100% = cells with rucaparib alone
[25] = at 0.00122 µM, OCI-P5x cells, without rucaparib
[26] = at 0.00488 µM, OCI-C5x cells, with rucaparib 10 µM, 100% = cells with rucaparib alone
[27] = at 0.00488 µM, OCI-C5x cells, without rucaparib
[28] = at 0.00488 µM, OCI-P5x cells, with rucaparib 20 µM, 100% = cells with rucaparib alone
[29] = at 0.00488 µM, OCI-P5x cells, without rucaparib
[30] = at 0.0195 µM, OCI-C5x cells, with rucaparib 10 µM, 100% = cells with rucaparib alone
[31] = at 0.0195 µM, OCI-C5x cells, without rucaparib
[32] = at 0.0195 µM, OCI-P5x cells, with rucaparib 20 µM, 100% = cells with rucaparib alone
[33] = at 0.0195 µM, OCI-P5x cells, without rucaparib
[34] = at 0.0781 µM, OCI-C5x cells, with rucaparib 10 µM, 100% = cells with rucaparib alone
[35] = at 0.0781 µM, OCI-C5x cells, without rucaparib
[36] = at 0.0781 µM, OCI-P5x cells, with rucaparib 20 µM, 100% = cells with rucaparib alone
[37] = at 0.0781 µM, OCI-P5x cells, without rucaparib
[38] = at 0.313 µM, OCI-C5x cells, with rucaparib 10 µM, 100% = cells with rucaparib alone
[39] = at 0.313 µM, OCI-C5x cells, without rucaparib
[40] = at 0.313 µM, OCI-P5x cells, with rucaparib 20 µM, 100% = cells with rucaparib alone
[41] = at 0.313 µM, OCI-P5x cells, without rucaparib
[42] = at 1.25 µM, OCI-C5x cells, with rucaparib 10 µM, 100% = cells with rucaparib alone
[43] = at 1.25 µM, OCI-C5x cells, without rucaparib
[44] = at 1.25 µM, OCI-P5x cells, with rucaparib 20 µM, 100% = cells with rucaparib alone
[45] = at 1.25 µM, OCI-P5x cells, without rucaparib
[46] = at 5 µM, OCI-C5x cells, with rucaparib 10 µM, 100% = cells with rucaparib alone
[47] = at 5 µM, OCI-C5x cells, without rucaparib
[48] = at 5 µM, OCI-P5x cells, with rucaparib 20 µM, 100% = cells with rucaparib alone
[49] = at 5 µM, OCI-P5x cells, without rucaparib

CCN(CC)CCCCNc1nc2cc(Cl)c(Cl)cc2nc1-c1ccc(-c2cccs2)s1
active: AC50 [1] 6.61 µM | AC50 [2] 7.43 µM | AC50 [3] 7.43 µM | AC50 [4] 5.25 µM | AC50 [5] 14.8 µM | AC50 [6] 9.34 µM

CCc1ccc(C(=O)Nc2cc(CN3CCN(C)CC3)cc(C(F)(F)F)c2)cc1C#Cc1cnc2ccnn2c1
active: AC50 [1] 14.8 µM | AC50 [2] 10.5 µM | AC50 [3] 7.43 µM | AC50 [4] 11.8 µM | AC50 [5] 16.6 µM | AC50 [6] 13.2 µM | IC50 [7] 14.8 µM

CS[C@H]1SC[C@@H]2C(=O)N(C)[C@H](C(C)C)C(=O)OC[C@H](NC(=O)c3cnc4ccccc4n3)C(=O)N[C@H](C)C(=O)N(C)[C@H]1C(=O)N(C)[C@H](C(C)C)C(=O)OC[C@H](NC(=O)c1cnc3ccccc3n1)C(=O)N[C@H](C)C(=O)N2C
active: AC50 [1] 0.00331 µM | AC50 [2] 0.00118 µM | AC50 [3] 0.00263 µM | AC50 [4] 0.00296 µM | AC50 [6] 0.00186 µM | IC50 [7] 0.0132 µM

CCOC(CN1C(=O)[C@](CC(=O)Nc2ccc(C)cc2)(NC(=O)Nc2ccc(C)cc2)c2ccccc21)OCC
inactive: outcome [2]
active: AC50 [1] 23.5 µM | AC50 [3] 14.8 µM | AC50 [4] 18.6 µM | AC50 [6] 20.9 µM | IC50 [7] 23.5 µM

NCC(=O)Nc1ccc(-n2nc(C(F)(F)F)cc2-c2ccc3c(ccc4ccccc43)c2)cc1
0.441: fold change [8, 13]
1800: cell count [8, 15]
-0.00325: z-score [9, 17]
2160: cell count [8, 14]
active: AC50 [1] 23.5 µM | AC50 [2] 23.5 µM | AC50 [3] 20.9 µM | AC50 [5] 20.9 µM | AC50 [6] 20.9 µM
inactive: fold change [8, 12] 1.2 | z-score [9, 16] -0.432

CC1(C)CCC(c2ccc(Cl)cc2)=C(CN2CCN(c3ccc(C(=O)NS(=O)(=O)c4ccc(N[C@H](CCN5CCOCC5)CSc5ccccc5)c(S(=O)(=O)C(F)(F)F)c4)cc3)CC2)C1
-3.49: SSMD [10]
active: AC50 [1] 8.33 µM | AC50 [2] 18.7 µM | AC50 [3] 2.09 µM | AC50 [4] 0.148 µM | AC50 [5] 0.59 µM | AC50 [6] 7.42 µM | IC50 [7] 3.32 µM | viability [11, 18] 37.1% | viability [11, 19] 78.4% | viability [11, 22] 12.7% | viability [11, 23] 34.9% | viability [11, 26] 32.2% | viability [11, 27] 62.4% | viability [11, 30] 19.9% | viability [11, 31] 46.8% | viability [11, 34] 14.8% | viability [11, 35] 15.9% | viability [11, 38] 10.6% | viability [11, 39] 18.4% | viability [11, 41] 92.1% | viability [11, 42] 10.8% | viability [11, 43] 15.2% | viability [11, 44] 90.1% | viability [11, 45] 88.9% | viability [11, 46] 4.72% | viability [11, 47] 11.9% | viability [11, 48] 0.895% | viability [11, 49] 10.5%
6830: cell count [10]
inactive: plate-normalised HSF1 focus index [10] 0.875 | viability [11, 20] 132% | viability [11, 21] 120% | viability [11, 24] 118% | viability [11, 25] 106% | viability [11, 28] 127% | viability [11, 29] 105% | viability [11, 32] 110% | viability [11, 33] 101% | viability [11, 36] 110% | viability [11, 37] 102% | viability [11, 40] 100%

COC[C@H](NC(=O)c1cnc(C)s1)C(=O)N[C@@H](COC)C(=O)N[C@@H](Cc1ccccc1)C(=O)[C@@]1(C)CO1
active: AC50 [1] 0.186 µM | AC50 [2] 0.148 µM | AC50 [3] 0.148 µM | AC50 [5] 0.332 µM

CNC(=O)c1ccc(N2C(=S)N(c3ccc(C#N)c(C(F)(F)F)c3)C(=O)C2(C)C)cc1F
active: viability [11, 19] 85.9% | viability [11, 20] 81% | viability [11, 21] 76.7% | viability [11, 23] 93.5% | viability [11, 24] 91.6% | viability [11, 25] 82% | viability [11, 27] 91.5% | viability [11, 28] 90.9% | viability [11, 29] 85% | viability [11, 31] 95.6% | viability [11, 32] 92.4% | viability [11, 33] 87.7% | viability [11, 36] 94.7% | viability [11, 37] 85.3% | viability [11, 39] 96.4% | viability [11, 41] 94.4% | viability [11, 45] 95.6% | viability [11, 48] 97.6% | viability [11, 49] 93.9%
0.602: z-score [9, 17]
6500: cell count [10]
inactive: outcome [1] | outcome [2] | outcome [3] | outcome [4] | outcome [5] | outcome [6] | outcome [7] | fold change [8, 12] 0.873 | plate-normalised HSF1 focus index [10] 1.02 | z-score [9, 16] -0.357 | viability [11, 18] 110% | viability [11, 22] 110% | viability [11, 26] 110% | viability [11, 30] 113% | viability [11, 34] 108% | viability [11, 35] 102% | viability [11, 38] 108% | viability [11, 40] 102% | viability [11, 42] 117% | viability [11, 43] 104% | viability [11, 44] 102% | viability [11, 46] 127% | viability [11, 47] 108%
0.472: SSMD [10]
8360: cell count [8, 15]
1.28: fold change [8, 13]
7300: cell count [8, 14]

CCN1CCC(n2cc(CNc3cc(Cl)c4ncc(C#N)c(Nc5ccc(F)c(Cl)c5)c4c3)nn2)CC1
active: AC50 [1] 18.6 µM | AC50 [2] 20.9 µM | AC50 [3] 18.7 µM | AC50 [4] 23.5 µM | AC50 [5] 16.6 µM

CC(C)C[C@H](NC(=O)CNC(=O)c1cc(Cl)ccc1Cl)B1OC(=O)CC(CC(=O)O)(C(=O)O)O1 (stereo partly specified)
7560: cell count [10]
inactive: plate-normalised HSF1 focus index [10] 1.18 | viability [11, 18] 104% | viability [11, 19] 124% | viability [11, 20] 111% | viability [11, 21] 113% | viability [11, 22] 107% | viability [11, 23] 123% | viability [11, 24] 111% | viability [11, 25] 110% | viability [11, 26] 100% | viability [11, 27] 122% | viability [11, 28] 112% | viability [11, 29] 110% | viability [11, 30] 107% | viability [11, 31] 119% | viability [11, 33] 104% | viability [11, 34] 101% | viability [11, 35] 118% | viability [11, 36] 103% | viability [11, 37] 100%
active: AC50 [1] 0.209 µM | AC50 [2] 0.132 µM | AC50 [3] 0.0662 µM | AC50 [4] 0.0833 µM | AC50 [6] 0.235 µM | IC50 [7] 0.132 µM | viability [11, 32] 97.5% | viability [11, 38] 25% | viability [11, 39] 16.8% | viability [11, 40] 12.3% | viability [11, 41] 3.86% | viability [11, 42] 6.01% | viability [11, 43] 5.13% | viability [11, 44] 2.61% | viability [11, 45] 1.15% | viability [11, 46] 1.84% | viability [11, 47] 1.81% | viability [11, 48] 1.46% | viability [11, 49] 0.836%
2.92: SSMD [10]
